From PubChem
A selection: hits, their analogues and other compounds. The true share with any hit is near 2.6%.
B2AR arrestin ag: qHTS assay of beta-arrestin-biased ligands of beta2-adrenergic receptor: NCGC Sytravon Library Screen. HTLA Tango cells, beta-arrestin recruitment, luciferase luminescence, 18 h. Potency, µM (series often up to 46.1 µM), hits mostly activators. 44,000 tested, under 10 active. Beta-2 adrenergic receptor (Homo sapiens), P07550;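 note: potency is the fitted concentration of half-maximal effect; 0% = DMSO and full agonism = EC100 isoproterenol or metaproterenol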
Target sequence (P07550 whole entry, looked up): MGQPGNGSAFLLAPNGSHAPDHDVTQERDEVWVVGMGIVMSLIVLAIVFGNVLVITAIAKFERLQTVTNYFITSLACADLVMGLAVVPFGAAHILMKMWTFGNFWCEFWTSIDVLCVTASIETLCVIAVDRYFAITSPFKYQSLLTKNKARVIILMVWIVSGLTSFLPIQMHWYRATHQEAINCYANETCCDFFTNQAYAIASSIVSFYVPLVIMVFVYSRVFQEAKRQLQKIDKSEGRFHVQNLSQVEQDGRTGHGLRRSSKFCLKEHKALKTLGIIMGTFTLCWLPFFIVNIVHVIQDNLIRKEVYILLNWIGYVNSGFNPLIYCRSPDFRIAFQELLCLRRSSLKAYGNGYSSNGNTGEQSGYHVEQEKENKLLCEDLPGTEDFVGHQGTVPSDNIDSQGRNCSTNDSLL
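Ligand-induced beta-arrestin recruitment to recombinant beta2-AR is measured via a tTA-driven luciferase reporter in Tango cells after 18 hr compound exposure at 37 degrees C. Concentrations span up to 46 microM.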
FH mod: Identification of activators of human fumarate hydratase by quantitative high-throughput screening; hit rate 0.22% among 54,000; FH coupled MDH/diaphorase resazurin fluorescence, 15 min; AID 1347055, 2019; Potency, µM (series often up to 79.9 µM), for inactives: at the highest dose activity change, negative = inhibition, actives largely listed as inhibitors; Fumarate hydratase, mitochondrial (Homo sapiens), P07954; note: potency is the fitted concentration of half-maximal effect; % is set by controls: 0 for no effect and ±100 for the full control effect; the screen sought activators but most active calls are inhibition curves; nearly all actives have a fitted effect of over 45% in size
PTAP-TSG101 blk: qHTS Validation Assay for Inhibitors of HIV-1 Budding by Blocking the Interaction of PTAP/TSG101: Sytravon Library Screen | Fluorescence polarization, FITC-PTAP peptide/Tsg101, 20 min | Potency, µM (titrated, usually from 115 µM), usual class: inhibitors | 44,000 tested, under 10 active | AID 1347069, 2019; note: potency is the fitted concentration of half-maximal effect; 0% is about no effect
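Fluorescence polarization binding of Tsg101 binding domain (10 uM final) to FITC-labeled PTAP-motif peptide (50 nM final) in HEPES pH 7.5/NaCl/Tween 20/EDTA/TCEP buffer; 20 min at r.t. Actives by curve class, <25 µM, efficacy <60% inhibition.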
GALK inh: qHTS Assay for Inhibitors of Human Galactokinase (GALK): NCGC Sytravon Library Screen; P51570; recombinant GALK, Kinase-Glo ATP luminescence, 1 h; Potency, µM (highest dose often 57.5 µM), for inactives: at the top dose activity, negative = inhibition, actives largely listed as inhibitors; 44,000 tested, under 10 active;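 note: plate controls were full GALK reaction for no effect and reaction lacking GALK for full effect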
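Human GALK (5 nM) was incubated with 35 uM ATP and 100 uM galactose in 20 mM HEPES pH 8.0 with MgCl2, NaCl, DTT and BSA for 1 h at room temperature. Remaining ATP was measured by Kinase-Glo Plus luminescence.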
GALC G270D up: A Novel Cell-Based Assay to Identify Small Molecules for B -Galactocerebrosidase; Potency, µM (titrated, usually from 57.5 µM), actives largely listed as activators; hit rate 0.1% among 45,000; 145M-Twi-hGALC-G270D cells (Twitcher mouse brain line with human GALC G270D), HMU-beta-Gal fluorescence, 48 h; P54803; note: potency is the fitted concentration of half-maximal effect; 0% is about no effect; nearly all actives have a fitted effect of over 65% in size
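Mutant human GALC (G270D), stably expressed in a Twitcher mouse brain cell line lacking endogenous GALC, is measured in live-treated cells via 6-hexadecanoylamino-4-methylumbelliferyl-β-galactoside hydrolysis (0.1 mM final, pH 5.2) with fluorescent detection.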
DRV1 agonist: qHTS for Agonists of Human Resolvin D1 Receptor DRV1; Probable G-protein coupled receptor 32 (Homo sapiens), O75388; CHO-K1 GPR32 beta-arrestin PathHunter luminescence, 90 min; zero percent set by DMSO-only wells; activation, % at 76.9 µM; hit rate 2.5% among 48,000; AID 1346428, 2018;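 active = activation of at least 60% and not above a set upper limit, about 1 call in 100 departs from these limits; inconclusive = activation of 40% to 60%, or above that upper limit; inactive = activation under 40%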; note: 0% is about no effect
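Cells are plated overnight, treated with compounds in DMSO for 90 minutes at 37 °C, and developed with PathHunter detection reagent for 1 hour before luminescence is read; signal reflects beta-arrestin binding to GPR32 in engineered CHO-K1 cells.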
An asterisk follows results filed as active; i = inactive; ? = inconclusive; . = no result given; [ ] = another dose, or the depositor's remark. Unless noted, calls come from the whole dose curve; as a rule, active = well fitted curve in the direction sought with a large enough effect; inconclusive = small, poorly fitted or top-dose-only effect, or another doubt; inactive = no such curve, though single readings can be large; an effect the other way counts as inactive or inconclusive.

SMILES	B2AR arrestin ag	FH mod	PTAP-TSG101 blk	GALK inh	GALC G270D up	DRV1 agonist
COc1ccc(C(=O)Nc2ccc(NC(=O)c3cccs3)cc2)cc1OC	i	28µM*[activator]	i	-1%	i	-31
OCc1cnc(SCc2ccccc2F)n1Cc1ccc(F)cc1	i	6%	i	-2%	i	94*
COc1cccc(CN(C(=O)c2oc3cc(C)ccc3c2C)C2CCS(=O)(=O)C2)c1 (centres undefined)	?	32µM*	i	0%	i	-30
Cc1c(Cl)cccc1NS(=O)(=O)c1ccc(NS(=O)(=O)c2ccc3c(c2)OCCO3)cc1	i	?	i	1%	i	68*
COc1ccc2[nH]cc(CCNC(=O)Nc3ccccc3)c2c1	i	-6%	i	-1%	i	67*
COc1ccc(Br)cc1S(=O)(=O)Nc1cc(-c2cn3ccccc3n2)ccc1C	i	-9%	i	2%	i	9
Cc1ccc(NC(=O)CCCn2c3ccccc3c(=O)c3cc(C)ccc32)c(Br)c1	i	-6%	i	-2%	i	-5
COC(C(=O)N1Cc2[nH]nc(NC(=O)c3ccc(N4CCN(C)CC4)cc3)c2C1)c1ccccc1 (centres undefined)	.	-9%	.	.	.	.
O=C(O)C(O[C@@H]1O[C@H](CO[C@@H]2O[C@H](CO)[C@@H](O)[C@H](O)[C@H]2O)[C@@H](O)[C@H](O)[C@H]1O)c1ccccc1 (some centres undefined)	.	5%[53.3 µM]	.	.	.	.
COc1cccc(NC(=O)CSc2nnc(-c3cccc(OC)c3)o2)c1	i	-20%	i	-7%	i	78*
COc1cc(Nc2nc3c(s2)CCCC3c2ccc(F)cc2)ccc1-n1cnc(C)c1 (centres undefined)	.	-16%	.	.	.	.
CCC1CCc2nc3sc(C(=O)Nc4ccc(F)c(F)c4)c(N)c3cc2C1 (centres undefined)	i	1%	i	4%	i	5
CCOc1ccc(Nc2oc(-c3ccc(COc4ccc(OC)cc4)o3)nc2C#N)cc1	i	-12%	i	5%	i	86*
O=C(NCc1ccc(Cl)cc1)C1CCC(CNS(=O)(=O)c2ccccc2)CC1 (centres undefined)	i	-29%	i	2%	i	83*
CCCCn1c(=N)n(CCCOc2ccc(F)cc2)c2ccccc21	i	11%	i	4%	i	76*
CCOCCCNc1ncnc2onc(C)c12	i	-7%	i	3%	i	1
CCc1ccc(-n2c(=O)c3c4c(sc3n(CC(=O)NCCCOC)c2=O)CCC4)cc1	i	0%	i	2%	i	-19
C[C@@H]1O[C@@H](OC[C@H]2O[C@@H](OCC3CCC4CC3C4(C)C)[C@H](O)[C@@H](O)[C@@H]2O)[C@H](O)[C@H](O)[C@H]1O (some centres undefined)	.	21%[53.3 µM]	.	.	.	.
Cc1nc(Nc2ccc(Cl)cc2)cc(-c2ccccc2)n1	i	?	i	0%	i	67*
Cc1ccc2c(c1)c(=O)c1ccccc1n2CCCC(=O)Nc1c(F)cccc1F	i	-12%	i	-4%	1.1µM*	11
CC1(C)CC[C@]2(C(=O)O[C@@H]3O[C@H](CO)[C@@H](O)[C@H](O)[C@H]3O)CC[C@]3(C)C(=CCC4[C@@]5(C)C[C@@H](O)[C@H](O)[C@@](C)(CO)C5[C@H](O)C[C@]43C)C2[C@@H]1O (some centres undefined)	.	-6%[20.6 µM]	.	.	.	.
Cc1cncn1CCc1nc2c3ccccc3nc(SCC(=O)Nc3ccc(F)cc3)n2n1	i	-20%	i	1%	i	-10
COc1ccc(NC(=O)c2c(C)oc3ccc(O)c(CN4CCC(C)CC4)c23)cc1Cl	i	.	i	-8%	.	83*
O=C(c1ccccc1)c1c(O)cc(O)cc1O[C@@H]1O[C@H](CO)[C@@H](O)[C@H](O)[C@H]1O	.	-7%[53.3 µM]	.	.	.	.
CN(C)c1ccc(C(=C2C=CC(=[N+](C)C)C=C2)c2ccccc2)cc1	.	?	.	.	i	95*
SMILES	B2AR arrestin ag	FH mod	PTAP-TSG101 blk	GALK inh	GALC G270D up	DRV1 agonist
COc1ccc(CNC(=O)Cn2nc(N3CCN(c4ccccc4)CC3)ccc2=O)c(OC)c1	i	-16%	i	0%	i	10
Clc1ccc(C(c2ccccc2)c2c[nH]c3ccccc23)s1 (centres undefined)	i	?	i	3%	i	107*
CC(=O)Nc1ccc(C(=O)NC(C)(C)C)cc1	.	13%	.	.	.	.
C[C@@H]1CC[C@]2(C(=O)O)CC[C@]3(C)C(=CCC4[C@]5(C)C(CC[C@]43C)C(C)(C)[C@@H](O)[C@H](O)[C@@H]5O)C2[C@]1(C)O (some centres undefined)	.	0%[53.3 µM]	.	.	.	.
COc1ccccc1N1CCN(c2ncnc3c2nc2n3CCCC2)CC1	i	-10%	i	-1%	i	63*
C[C@@H]1O[C@@H](O[C@H]2[C@H](Oc3cc(O)c(C(=O)CCc4ccc(O)cc4)c(O)c3)O[C@H](CO)[C@@H](O)[C@@H]2O)[C@H](O)[C@H](O)[C@H]1O	.	9%	.	.	.	.
Cc1coc2cc3oc(=O)c(CCC(=O)N4CCCCC4)c(C)c3cc12	i	.	i	-1%	.	107*
COc1ccc2nc(NC(=O)Nc3ccccc3)sc2c1	.	-2%[53.3 µM]	.	.	i	101*
CCC(=O)N1CCc2cc(S(=O)(=O)CCC(=O)Nc3ccc(OC(F)(F)F)cc3)ccc21	i	-7%	i	8%	i	65*
COc1ccc(CNC(=O)c2cc(-c3cccc(Cl)c3)on2)cc1	i	.	i	-4%	.	66*
C[C@@H]1O[C@@H](O[C@H]2[C@H](O[C@H]3[C@H](O[C@H]4CC[C@@]5(C)C(CC[C@]6(C)C5CC=C5[C@@H]7CC(C)(C)CC[C@]7(C(=O)O[C@@H]7O[C@H](CO)[C@@H](O[C@@H]8O[C@@H](C)[C@H](O)[C@@H](O)[C@H]8O)[C@H](O)[C@H]7O)CC[C@]56C)C4(C)C)OC[C@H](O)[C@@H]3O)O[C@H](CO)[C@@H](O)[C@@H]2O)[C@H](O)[C@H](O)[C@H]1O (some centres undefined)	.	0%[13.5 µM]	.	.	.	.
Cc1ccc(C)c(N2CCN(CCCNC(=O)Nc3cc(Cl)ccc3C)CC2)c1	i	-20%	i	-1%	i	-4
O=C(NCC(c1cccs1)S(=O)(=O)c1cccs1)c1ccc(Cl)cc1 (centres undefined)	i	-9%	i	-3%	i	100*
Cc1ccccc1N1CC(c2nc3ccccc3n2Cc2ccc(Br)cc2)CC1=O (centres undefined)	i	?	i	3%	i	92*
Cc1cccc(C(=O)Nc2cc3nn(-c4ccc(C(C)C)cc4)nc3cc2C)c1	i	1%	i	0%	i	102*
Cc1ccc(Nc2cc(-c3ccccc3)nc(C)n2)cc1	i	-20%	i	-12%	i	-6
